In all, about 340,000 compounds went through this assay and about 8,500 (2.5%) were called active. For the sample, actives were picked, then their nearest neighbours and some compounds at random. A number with no mark means an inactive call.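 The calls were made as follows: active = melting temperature shift of at least 10% of the positive control shift, at one fixed dose; inactive = the rest.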
system: Glutamate receptor ionotropic, NMDA 3A (GRIN3A) ligand-binding domain; assay: NR3A LBD thermal stabilization by compounds – biophysical, differential scanning fluorimetry, uHTS, primary screen (AID 1259313); settings: at 25 µM, active compounds read high, 0% = protein alone, 100% = glycine-bound protein

Row | SMILES | Tm shift relative to glycine control
1 | O=C(Nc1nnc(CCN2CCCCC2)s1)c1cccc(Cl)c1 | -1.3%
2 | O=C(CCC(=O)c1cccs1)Nc1nc2ccccc2s1 | -1.65%
3 | O=c1[nH]c2c(c(=O)n1-c1ccccc1)CCO2 | 1.26%
4 | CN(C)CCNc1ccc(-c2n[nH]c(=O)c3ccccc23)cc1[N+](=O)[O-] | -4.51%
5 | COc1cc(OC)c(OC)cc1CN1CCN(C(=O)c2cccc3ccccc23)CC1 | -1.19%
6 | Cc1ccc2[nH]cc(CCNC(=O)C3CCCCC3)c2c1 | 1.08%
7 | O=C(COC(=O)c1c2c(nc3ccccc13)CCCC2)c1ccc(Br)s1 | -4.51%
8 | O=C(NCCOc1ccccc1F)Nc1ccc(Br)cc1 | 16.4% (active)
9 | CCN1C(=O)[C@H]2[C@@H](c3ccc(SC4CCCCC4)c(OC)c3)N[C@@](Cc3ccccc3)(C(=O)OC)[C@H]2C1=O | 15.5% (active)
10 | O=C(CN1CCN(S(=O)(=O)c2ccc(Cl)s2)CC1)NCc1ccc(Cl)cc1 | -1.27%
11 | CN1CCC(=NNC(=O)c2ccc(N(Cc3ccc(Cl)cc3)S(C)(=O)=O)cc2)CC1 | -7.94%
12 | COc1ccc(Br)cc1/C=N/Nc1ccc(S(=O)(=O)Nc2ccccc2C(=O)O)cc1[N+](=O)[O-] | 503% (active)
13 | N#Cc1ccccc1S(=O)(=O)N1CCN(Cc2c(O)ccc3ccccc23)CC1 | -5.71%
14 | Cc1csc(NC(=O)C2CCN(S(=O)(=O)c3ccccc3)CC2)n1 | 2.42%
15 | Cn1ccc(=NC=C(C#N)C#N)c2ccccc21 | -0.6%
16 | O=C(O)CC1(CC(=O)Nc2cccc(C(F)(F)F)c2)CCCC1 | -1.43%
17 | Cc1ccc(CC(=O)Nc2ccc(OC(F)F)c(Cl)c2)cc1C | 3.08%
18 | Cc1ccc(S(=O)(=O)N(C)CC(=O)NCCc2c[nH]c3ccccc23)cc1 | 1.04%
19 | O=C(O)CSc1c2c(nc3cc(C(=O)Nc4cccc(C(F)(F)F)c4)ccc13)CCCC2 | -1.44%
20 | O=C1OCCN1C(=O)[C@H]1[C@H](c2ccc(F)cc2)C(c2ccccc2)=NN1c1ccc(Br)cc1 | 16% (active)
21 | CCN(CC)CCCNC(=O)c1cn(C)c2ccc(S(=O)(=O)N(C)C3CCCCC3)cc2c1=O | -1.61%
22 | Cc1nn(C)cc1N1C(=O)c2cccc3c(N)ccc(c23)C1=O | -0.63%
23 | CCOc1ccc(N/C(N)=N/c2nc(C)c(C)c(=O)[nH]2)cc1 | 2.12%

Row | SMILES | Tm shift relative to glycine control
24 | CC(=O)Nc1ccc(CN2CCN(Cc3ccc(F)c(F)c3)C(CCO)C2)cc1 (stereo unspecified) | -0.08%
25 | CCOc1ccccc1N1CCN(C(=S)Nc2ccc(S(N)(=O)=O)cc2)CC1 | 31.7% (active)
26 | NC(=O)c1c(Nc2nc3c(F)cccc3s2)sc2c1CCCC2 | 10.8% (active)
27 | CCN(CC)CCCC(C)n1c2nc(=O)[nH]c(=O)c-2nc2cc(Cl)ccc21 (stereo unspecified) | -386%
28 | O=c1c2ccccc2ncn1/N=C/c1ccccc1 | -2.01%
29 | COC(=O)c1ccc(NC(=O)c2ccccc2NS(=O)(=O)c2ccccc2)cc1 | 2.17%
30 | Cc1ccccc1Nc1nnc(SCC(=O)c2cc3ccccc3o2)s1 | -23.4%
31 | Cn1nc(C(=O)OCC(=O)N(Cc2ccccc2)C(C)(C)C)c2ccccc2c1=O | 0.45%
32 | O=C(Nc1ccc(NC(=O)c2ccco2)c(Cl)c1)c1cccc([N+](=O)[O-])c1 | 24.7% (active)
33 | O=C(c1ccc(OC2CCN(Cc3ccccn3)CC2)cc1)N1CCCCCC1 | 0.85%
34 | CC1Cc2ccccc2N1CC(=O)Nc1ccc(S(N)(=O)=O)cc1 (stereo unspecified) | 6.2%
35 | CC1CN(/C=C/C(=O)C(F)(F)F)CC(C)O1 (stereo unspecified) | 0.33%
36 | Cc1ccc(CN2C(=O)N/C(=C/c3cc(C)n(-c4ccccn4)c3C)C2=O)cc1 | 57.7% (active)
37 | C/C(=N\Nc1ccccc1)c1cccs1 | 1.45%
38 | CN(C)c1nc(=Nc2cccc(Cl)c2)ss1 | -11%
39 | O=C(Nc1ccc2c(c1)CCC2)c1ccc(Br)s1 | 14.5% (active)
40 | Cc1ccc(-n2nc(C)c(/C=N/NC(=O)c3cccs3)c2Cl)cc1 | -1.88%
41 | COC(=O)CN(C(=S)Nc1ccc(Cl)cc1)C1CC(=O)N(c2ccc(OC)cc2)C1=O (stereo unspecified) | 1.51%
42 | N#Cc1ccc(C(c2nnnn2CCc2ccccc2)N2CCCCCC2)cc1 (stereo unspecified) | 1.53%
43 | COCc1c(C(=O)N/N=C/C2CC=CCC2)nnn1-c1nonc1N (stereo unspecified) | -1.57%
44 | COc1ccccc1CNC(=O)C1CCN(S(=O)(=O)c2ccc3c(c2)OCCO3)CC1 | 6.45%
45 | CC(Sc1sc(=S)sc1SC(C)C(=O)O)C(=O)O (stereo unspecified) | 3.28%
46 | CCC(=C/c1sc2ccc3ccccc3c2[n+]1C)/C=C1\Sc2ccc3ccccc3c2N1C | 3.14%

— PubChem BioAssay AID1259313 (Sanford-Burnham Center for Chemical Genomics, 2017)
